Compounds without any hit were thinned out: in the full panel of roughly 83,000, 20% have a hit.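 Testing used 96-well plates and a 48-hour single-concentration exposure. Example: -40 means 40% of the starting cells died.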 A number with no mark means an inactive call. The source made the active and inactive calls. The calls were made as follows: active = growth percent below 10; inactive = the rest.
Experiments:
Assay in all cases: NCI-60 one-dose screen, 48 h (100 = growth as untreated, 0 = no growth, -100 = all killed)
[1] = test system: NCI-H23 lung; details: 10 µM unless noted
[2] = test system: NCI-H226 lung; details: 10 µM unless noted
[3] = test system: NCI-H322M lung; details: 10 µM unless noted
[4] = test system: HOP-62 NSCLC; details: 10 µM unless noted
[5] = test system: NCI-H460 lung; details: 10 µM unless noted
[6] = test system: HOP-92 NSCLC; details: 10 µM unless noted
[7] = test system: NCI-H522 lung; details: 10 µM unless noted
[8] = test system: A549/ATCC NSCLC; details: 10 µM unless noted
[9] = test system: 786-0 renal; details: 10 µM unless noted
[10] = test system: COLO 205 colon; details: 10 µM unless noted
[11] = test system: DU-145 prostate; details: 10 µM unless noted
[12] = test system: K-562 leukemia; details: 10 µM unless noted
[13] = test system: MALME-3M melanoma; details: 10 µM unless noted
[14] = test system: MDA-MB-231 breast; details: 10 µM unless noted
[15] = test system: RXF 393 renal; details: 10 µM unless noted
[16] = test system: SF-268 CNS; details: 10 µM unless noted
[17] = test system: SF-295 CNS; details: 10 µM unless noted
[18] = test system: SF-539 CNS; details: 10 µM unless noted
[19] = test system: UACC-257 melanoma; details: 10 µM
[20] = test system: M14 melanoma; details: 10 µM unless noted

SMILES | growth [1] | growth [2] | growth [3] | growth [4] [%] | growth [5] | growth [6] | growth [7] | growth [8] | growth [9] | growth [10] | growth [11] [%] | growth [12] | growth [13] | growth [14] | growth [15] | growth [16] [%] | growth [17] | growth [18] | growth [19] | growth [20]
CC1CCc2c(sc3nc(SCC(=O)N/N=C/c4ccc(Cl)cc4)n(-c4ccccc4)c(=O)c23)C1 (stereo not given) | 90.7% | 91% | 98.1% | 78.4 | 107% | 107% | 93.6% | 101% | 96.5% | 135% | 97.8 | 100% | 99% | 89.5% | -2.72% (active) | 81.6 | 95.2% | 90% | 102% | 102%
C/C(=N\NC(=S)Nc1ccc(Br)cc1)c1cc2ccccc2oc1=O | 34.1% | -17.8% (active) | 37.4% | 30.5 | 3.8% (active) | 29.1% | -14.4% (active) | 27.3% | 5.25% (active) | 71.1% | 29.4 | 9.69% (active) | 24% | 23.2% | -24.2% (active) | 14.5 | 32.1% | 20.9% | 10.1% | -28.8% (active)
O=S(=O)(Nc1ccc2c(c1)OC(F)(F)O2)c1ccc(-c2cnc(C3CC3)o2)cc1 | 55.2% | 60.8% | 83.3% | 35.9 | 17.3% | 66.7% | 43.2% | 47.7% | 47.2% | 47.4% | 68.6 | 9.69% (active) | 50.2% | 48.1% | 49.5% | 60.6 | 22.6% | 37.8% | 58.9% | 25.4%
CCNC(=O)Oc1ccc(/C(=C(/C)c2ccccc2)c2ccc(OCCN3CCCC3)cc2)cc1 | 74.6% | 96.6% | 93.2% | 89.9 | 76.2% | 61.9% | 83.3% | 74.9% | 36.7% | 75.5% | 89.5 | 11.3% | 30% | 66.7% | 54.6% | 80.3 | 60.5% | 49.7% | -3.88% (active) | 24.3%
COc1cc(CNC(=O)Cc2ccccc2[N+](=O)[O-])ccc1OCC(=O)NO | 102% | 100% | 107% | 102 | 114% | 101% | 102% | 106% | 106% | 104% | 108 | 105% | 100% | 102% | 116% | 102 | 105% | 95.9% | 105% | 101%
Oc1ccccc1-c1nnc(SCc2ccc(O)c3ncccc23)n1-c1ccccc1 | 17.4% | 9% (active) | 21.9% | 13.6 | 3.98% (active) | -4.85% (active) | -6.01% (active) | 9.34% (active) | 20.1% | 34.5% | 22.9 | 10.8% | 0.0457% (active) | 28.2% | -9.85% (active) | 14.9 | 1.17% (active) | 7.96% (active) | 1.58% (active) | -28.3% (active)
Oc1ccc(CSc2nnc(-c3ccc(Oc4ccccc4)cc3)n2-c2ccccc2)c2cccnc12 | 21.3% | 18.9% | 18.3% | 15 | 0.254% (active) | 10.5% | 15% | 11.8% | 21.6% | 27.7% | 26.5 | 15.3% | 11.9% | 35.8% | 21.5% | 22.3 | 0.102% (active) | 2.32% (active) | 0.403% (active) | -4.33% (active)
CSc1nccc(-c2c(-c3ccc(F)c(OCc4ccc(F)cc4)c3)nc3sccn23)n1 | 60.2% | 76.6% | 91.3% | 104 | 89.8% | 54.5% | 66.7% | 78.7% | 74.4% | 83.8% | 88.5 | 59.7% | 104% | 65.8% | 84% | 83.9 | 80.3% | 73.3% | 64.4% | 89%
O=C(CCCCCCN1CC(=O)N2[C@@H](c3ccccc3)c3[nH]c4ccccc4c3C[C@H]2C1=O)NO | 70.9% | 105% | 72.4% | 58.5 | 54.2% | 57.9% | 35% | 95.9% | 93.3% | 58.8% | 58.3 | 26.3% | 21.8% | 70.1% | 76.6% | 82.1 | 57.4% | 62.5% | 45.7% | 49.9%
COc1ccc(C(=O)c2c(N)c(C#N)cn2-c2cccc(OC)c2)cc1 | 49.8% | 63.5% | 62.6% | 30.6 | 27.8% | 21.7% | 3.14% (active) | 42.9% | 37.5% | 25.3% | 50.6 | 14.5% | 40.5% | 39.2% | 17.3% | 64.6 | -25.5% (active) | -5.54% (active) | 47.5% | 10.3%
O=C1c2c(c3c4cc(Br)ccc4[nH]c3c3ccc4ccccc4c23)C(=O)N1CCN1CCNCC1 | 77.1% | 87.6% | 95.6% | 60.9 | 36.5% | 82.5% | 74.3% | 54.4% | 76.5% | 86.5% | 72.1 | -25.7% (active) | 80.5% | 84.1% | 82.8% | 72.7 | 73.6% | 87.1% | 98.3% | 87.6%
O=C(Nc1cc(Cl)cc(Cl)c1)Nc1ccc2oc(=O)ccc2c1 | -6.33% (active) | 32.7% | 21.9% | 40.5 | 1.17% (active) | -26.6% (active) | 6.05% (active) | 16.2% | 23.9% | -10.9% (active) | 17 | 15.4% | 0.228% (active) | 24.6% | 47.7% | 24.8 | 3.51% (active) | 22.5% | 23.4% | 32.5%
COc1cc(C(=O)c2cc(C(C)=O)c3c4ccccc4ccn23)cc(OC)c1OC | 64.4% | 66.8% | 74.8% | 56 | 45.1% | 26.8% | 52% | 61.1% | 70.1% | 38.6% | 94.4 | 23.9% | 64.6% | 54.7% | 49.2% | 74.3 | 55.2% | 75.3% | 75.8% | 58.6%
O=C(CSc1ccc(-c2nc3ccccc3[nH]2)cn1)N1CCN(c2ccccc2F)CC1 | 67.3% | 59.6% | 101% | 89.8 | 88.5% | 71.9% | 52.4% | 81.2% | 95.4% | 79.7% | 90.7 | 41.9% | 90.8% | 100% | 90.7% | 87.7 | 61.4% | 92.1% | 56.2% | 59.8%
COc1ccc(/C=C/C(=O)c2nnn(-c3ccc(C(=O)O)cc3)c2C)cc1OC | 105% | 100% | 91.3% | 107 | 107% | 102% | 88.4% | 97.5% | 98.4% | 109% | 104 | 80.8% | 95.8% | 96.7% | 112% | 99.4 | 103% | 91.7% | 97% | 92.6%
CCn1c2ccc(/C=N/OCCCN(C)C)cc2c2cc(/C=N/OCCCN(C)C)ccc21 | -5.99% (active) | 79.7% | -11.6% (active) | 62.5 | -3.59% (active) | 30.6% | -60.5% (active) | -67.8% (active) | -42.5% (active) | -55.6% (active) | 17.1 | -17.5% (active) | -88.3% (active) | -9.87% (active) | -73.3% (active) | 79.1 | -66.5% (active) | -80.4% (active) | -67.1% (active) | -84.4% (active)

— PubChem BioAssay (NCI)
